This note sets out measurements from PubChem BioAssay (NCI).

About 79,000 compounds went through this panel and 15% of them were active in at least one assay; those are over-represented in the sample as a whole. A number with no mark means an inactive call. Calls of active or inactive are those of the source. No stated cut-off is given here; in the data, active means growth inhibition above about 70%; inactive means the rest.

A short description of test [1]: NCI Yeast Anticancer Drug Screen. Data for the rad50 strain (AID 155).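 Further: 0% = growth of vehicle-only cultures of the same strain.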 Conditions: S. cerevisiae rad50 strain growth inhibition; at 50.0 µM; hits give high values. An outline of the steps: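 Inhibition values express reduced yeast growth in compound-treated cultures relative to vehicle-treated controls.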
A short description of test [2]: NCI Yeast Anticancer Drug Screen. Data for the mec2-1 strain (AID 157). Conditions: S. cerevisiae mec2-1 strain, at 50.0 µM, hits give high values. The method, boiled down:
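mec2-1 yeast strain, carrying an alteration in DNA damage repair or cell cycle control, was exposed to compounds; growth inhibition was measured relative to vehicle-treated controls.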

Test [3] in a line: NCI Yeast Anticancer Drug Screen. Data for the sgs1 mgt1 strain (AID 161).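 Further: 0% = growth of cultures given vehicle only.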 Conditions: S. cerevisiae sgs1 mgt1 strain, at 50.0 µM, hits give high values. An outline of the steps: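 Growth of a repair-deficient yeast mutant was monitored after compound treatment and expressed as inhibition relative to vehicle-treated cultures.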
Test [4] is described as follows: NCI Yeast Anticancer Drug Screen. Data for the cln2 rad14 strain (AID 165).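 Further: 0% = growth equal to vehicle treated cultures.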 Conditions: S. cerevisiae cln2 rad14 strain, at 50.0 µM, hits give high values. An outline of the steps:
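Yeast carrying cln2 and rad14 alterations (cell cycle control and DNA damage repair) were exposed to compounds. Growth inhibition was measured against vehicle-treated controls.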

The nature of test [5]: NCI Yeast Anticancer Drug Screen. Data for the bub3 strain (AID 167). Particulars: S. cerevisiae bub3 mutant strain, at 50.0 µM, hits give high values. An outline of the steps: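 Steps: expose the mutant yeast strain to compound; grow alongside vehicle-treated cultures; measure growth; express inhibition against the vehicle cultures.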
Test [6] is described as follows: NCI Yeast Anticancer Drug Screen. Data for the mlh1 rad18 strain (AID 175). Conditions: S. cerevisiae mlh1 rad18 strain growth inhibition; at 50.0 µM; hits give high values. An outline of the steps:
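Growth inhibition of the yeast strain was measured after compound exposure and expressed relative to vehicle-treated controls. The strain carries defined defects in DNA damage repair.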

Turning to `ClCc1c(-c2ccccc2)nn(-c2ccccc2)c1CCl`, the growth inhibition in test [1] was 8.65%; in test [2] it was 14.2%; in test [3], 38.5%; in test [4], 6.05%; in test [5] it was 57.5%; in test [6], 37%.
On to `CC(=O)Oc1ccc(C(c2ccccc2)c2ccccc2)c2ccccc12`, for which the growth inhibition in test [1] is -9.8%; in test [2] it was -13.4%; in test [3] it was -1.95%; in test [4], 2.85%; in test [5] it was -52.8%; in test [6] it was -18.9%.
As for `Cc1cc(N(CCOS(C)(=O)=O)CCOS(C)(=O)=O)ccc1C=Nc1ccc(C(=O)O)c(O)c1`, the growth inhibition is 82.8% (active) in test [1]; 86.8% (active) in test [2]; 46% in test [3]; 77.5% (active) in test [4]; 19.2% in test [5]; 88% (active) in test [6].
In the case of `O=C(O)c1cc2ccccc2c(N=Nc2cc(C(F)(F)F)ccc2Cl)c1O`, the growth inhibition in test [1] is -12.2%; in test [2], -9.65%; in test [3] it was -4.05%; in test [4], 5.4%; in test [5], -6.3%; in test [6], -13.1%.
Regarding `O=C(CCCO)c1nc2ccccc2s1`, the growth inhibition in test [1] was -2.5%; in test [2], 12.9%; in test [3] it was 2.8%; in test [4], -8.55%; in test [5] it was 11.8%; in test [6], 4.7%.
Regarding `OC1(C(O)(c2ccc(-c3ccccc3)cc2)c2ccc(-c3ccccc3)cc2)CCCCC1`, the growth inhibition is -11% in test [1]; -7.85% in test [2]; -34% in test [3]; -14.6% in test [4]; -26.4% in test [5]; -0.5% in test [6].
Consider `O=C(Nc1ccc(Cl)cc1)c1cc2cc(N=Nc3ccc(Br)cc3)ccc2oc1=O`, for which the growth inhibition is -18.1% in test [1]; 9.75% in test [2]; -13.3% in test [3]; -1.65% in test [4]; -23.9% in test [5]; -6.65% in test [6].
With `[O-]c1on[n+]2c1c(Nc1ccc(Cl)cc1)nc1ccccc12`, the growth inhibition is -31.1% in test [1]; -28% in test [2]; -22.3% in test [3]; -21.2% in test [4]; -36.5% in test [5]; -39.5% in test [6].
Take `Cc1ccc(N=C=S)cc1Cl`: the growth inhibition in test [1] was 6.75%; in test [2] it was 9.65%; in test [3], 32.4%; in test [4], 6.55%; in test [5], 15.8%; in test [6], 27.9%.
Consider `CC(=O)Nc1cc2c(cc1Cl)[nH]c(=O)c1ccccc12`, for which the growth inhibition in test [1] was 8.1%; in test [2], -10.9%; in test [3], -19.8%; in test [4] it was -3.25%; in test [5], 11.4%; in test [6], 7.5%.
Turning to `COC1=C(NCCc2ccccc2)C(=O)C(OC)=C(NCCc2ccccc2)C1=O`, the growth inhibition in test [1] is -43.2%; in test [2], -4.7%; in test [3] it was 18.9%; in test [4] it was -22.3%; in test [5], 1.5%; in test [6], -11.6%.
For the compound `CC(=O)OC(C)C(C)Br` (stereo not drawn), the growth inhibition in test [1] is 9.75%; in test [2] it was 4.4%; in test [3], -9.35%; in test [4] it was -25.1%; in test [5], -13%; in test [6], 4.9%.
Take `CCCCc1c[nH]c(=O)[nH]c1=O`: the growth inhibition is 4.55% in test [1]; 5.05% in test [2]; -8.4% in test [3]; -34.6% in test [4]; -12.6% in test [5]; 5.7% in test [6].
Turning to `Cc1cc(SCC(=O)c2ccccc2)nc2ccccc12`, the growth inhibition in test [1] is -6.75%; in test [2] it was -24.1%; in test [3], -8.85%; in test [4], -2.25%; in test [5], -53.1%; in test [6] it was -2.7%.
As for `C/C=N\N1C(=O)c2ccccc2C1=O`, the growth inhibition in test [1] was 11.5%; in test [2], 13.7%; in test [3], 13.8%; in test [4], 9.1%; in test [5], 19.4%; in test [6], 14.8%.
On to `C/C=N\n1c(C)c(C#N)c(C#N)c1N`, for which the growth inhibition in test [1] is 8.6%; in test [2], 10.2%; in test [3], -23.6%; in test [4], -14.1%; in test [5] it was -21.7%; in test [6], -35.5%.
As for `N#C/C(=N/Nc1ccccc1)c1ccccc1`, the growth inhibition in test [1] is 6.5%; in test [2], 9.1%; in test [3], -12.1%; in test [4] it was -11.2%; in test [5] it was 1.85%; in test [6], -7.95%.
On to `C1=N/C=C\C=C/c2ccc[n+](CCCCC[n+]3ccccc3-c3ccccn3)c21`, for which the growth inhibition in test [1] is 81.5% (active); in test [2] it was 63.5%; in test [3], 86.8% (active); in test [4] it was 63.1%; in test [5], 36.7%; in test [6] it was 75.2% (active).
With `CCCC1(O)c2ccccc2-c2ccccc21`, the growth inhibition is 12.1% in test [1]; 17.9% in test [2]; -5.6% in test [3]; 14.9% in test [4]; 26.4% in test [5]; 17% in test [6].
On to `Cc1cc(N(CCC#N)CCC#N)ccc1N=Nc1ccc(C(=O)O)cc1`, for which the growth inhibition in test [1] was -30.9%; in test [2], -34.6%; in test [3] it was -13.7%; in test [4], -1.15%; in test [5], -2.9%; in test [6], -25%.
As for `CCN(CC(O)COc1ccc2c(c1)[n+]([O-])nc(N)[n+]2[O-])C(C)=O` (stereo not drawn), the growth inhibition in test [1] was 46.5%; in test [2], 38%; in test [3], 40.3%; in test [4], 38.9%; in test [5], 31%; in test [6], 38.8%.
For the compound `CSc1ccc(NC(=O)c2ccc(C(=O)Nc3ccc(SC)cc3)cc2)cc1`, the growth inhibition in test [1] was -17.5%; in test [2], -10.7%; in test [3] it was -12.6%; in test [4], -14.9%; in test [5], -1.95%; in test [6] it was -26.7%.
Consider `COc1cccc(/C(CC(O)(C(F)(F)F)C(F)(F)F)=N\N(C)C)c1`, for which the growth inhibition in test [1] is -30.6%; in test [2] it was -9.9%; in test [3] it was -8.7%; in test [4], -38.2%; in test [5], 1.5%; in test [6], -25.2%.
As to `Fc1ccc(Cl)c(-c2nc3ccccc3[nH]2)c1`, the growth inhibition was 14.2% in test [1]; 15.4% in test [2]; 2.85% in test [3]; 2.35% in test [4]; -1.5% in test [5]; 47.3% in test [6].
Regarding `C=C1C(=O)OC2C[C@@]3(C)CCCC(=C)C3CC12` (stereo partly drawn), the growth inhibition in test [1] was 21.4%; in test [2] it was 21.1%; in test [3] it was 32.1%; in test [4] it was 28.6%; in test [5], 20.6%; in test [6] it was 13%.
Regarding `CN(C)Cc1cccc(-c2ccccc2)c1O`, the growth inhibition in test [1] was 21.8%; in test [2], -4.9%; in test [3], 12%; in test [4], -15.8%; in test [5] it was 5.3%; in test [6], 17.2%.
As to `c1ccc2c(c1)cnc1cc3c(cc12)ncc1ccccc13`, the growth inhibition in test [1] is 8.05%; in test [2] it was 19.9%; in test [3], 9.3%; in test [4] it was 14.8%; in test [5], -6.45%; in test [6], 28.8%.
On to `CCOc1ccc(CN(CCN2CCCCC2)c2ccccn2)cc1`, for which the growth inhibition in test [1] is 26.6%; in test [2], 9.45%; in test [3], 23.4%; in test [4] it was -7.4%; in test [5] it was 11.5%; in test [6] it was 24.1%.
Regarding `CC(C)NCC1CCCO1` (stereo not drawn), the growth inhibition is -6.65% in test [1]; -23.2% in test [2]; -16.4% in test [3]; 4.9% in test [4]; -5.7% in test [5]; -7.85% in test [6].
As for `CC(=O)/C=C1\N(C)c2ccccc2C1(C)C`, the growth inhibition in test [1] was 2.1%; in test [2], -12.3%; in test [3], -2.05%; in test [4], -8.55%; in test [5], -2.9%; in test [6], -10.9%.
With `O=C(O)CCCCCCCCCCOc1ccc(Cl)cc1`, the growth inhibition in test [1] was 24.2%; in test [2], -7.9%; in test [3], 10.1%; in test [4], -3.45%; in test [5], 11%; in test [6] it was -33.6%.
As for `CCc1nnc(CC)n1NC(=O)Nc1ccc(C)cc1`, the growth inhibition in test [1] is -5.1%; in test [2] it was -14.5%; in test [3], -3.75%; in test [4] it was 7.05%; in test [5] it was -7.65%; in test [6], 1.25%.
As for `O=C(Cl)c1cc2ccccc2c2c(=O)c3ccc4cc5ccccc5cc4c3[nH]c12`, the growth inhibition in test [1] is -51.6%; in test [2], -3.2%; in test [3], -10.4%; in test [4], -53.8%; in test [5], -13.2%; in test [6] it was -11.6%.
As for `CCCC(CC)=C(c1ccc(OC(C)=O)cc1)c1ccc(OC(C)=O)cc1`, the growth inhibition in test [1] is 44.4%; in test [2], 24.3%; in test [3], 51.5%; in test [4], 38.9%; in test [5] it was 31%; in test [6], 54.7%.
For the compound `CN(C)c1ccc(/C=N\NC(=S)NN2CCN(NC(=S)N/N=C\c3ccc(N(C)C)cc3)CC2)cc1`, the growth inhibition in test [1] was 30.2%; in test [2], 11.1%; in test [3], 5.2%; in test [4], 4.85%; in test [5], 1.55%; in test [6] it was 27.8%.
Consider `O=P(O)(O)c1ccc(Cl)cc1`, for which the growth inhibition in test [1] is -1.8%; in test [2] it was -1.3%; in test [3] it was -1.65%; in test [4], 8.7%; in test [5], 8.55%; in test [6] it was -9.4%.
`CN(C)Cc1ccc2ccccc2c1`: the growth inhibition was 0.2% in test [1]; 7.1% in test [2]; 9.95% in test [3]; -39.1% in test [4]; 6.85% in test [5]; -14.3% in test [6].
Regarding `C[N+](C)(C)CC(=O)NN`, the growth inhibition was 10.1% in test [1]; -0.8% in test [2]; -21.7% in test [3]; -17.6% in test [4]; -18% in test [5]; 38.6% in test [6].
